Laboratory results published in PubChem BioAssay (NCI).
This is part of a sample that, as a whole, favours compounds with a hit. Of some 83,000 tested, about 20% had one in any assay.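 Testing used 96-well plates and a 48-hour single-concentration exposure. Example: -40 means 40% of the starting cells died.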 A number with no mark means an inactive call. The source made the active and inactive calls. How the source made its calls: active means growth percent below 10; inactive means the rest.

Legend:
Test in all cases: NCI-60 one-dose screen, 48 h (100 = growth as untreated, 0 = no growth, -100 = all killed)
Settings in all cases: 10 µM unless noted
[1] = test system: DU-145 prostate
[2] = test system: K-562 leukemia
[3] = test system: MALME-3M melanoma
[4] = test system: MDA-MB-231 breast
[5] = test system: RXF 393 renal
[6] = test system: SF-268 CNS
[7] = test system: SF-295 CNS
[8] = test system: SF-539 CNS
[9] = test system: UACC-257 melanoma
[10] = test system: M14 melanoma
[11] = test system: HCT-15 colon
[12] = test system: HT29 colon
[13] = test system: SNB-19 CNS
[14] = test system: U251 CNS
[15] = test system: PC-3 prostate
[16] = test system: SK-MEL-5 melanoma
[17] = test system: UACC-62 melanoma
[18] = test system: LOX IMVI melanoma
[19] = test system: SK-MEL-28 melanoma

Row | Structure (SMILES) | growth [1] | growth [2] | growth [3] | growth [4] | growth [5] | growth [6] | growth [7] | growth [8] | growth [9] | growth [10] | growth [11] | growth [12] | growth [13] | growth [14] | growth [15] | growth [16] | growth [17] | growth [18] | growth [19]
1 | Cc1ccc(S(=O)(=O)NCCNc2nccc(-c3c(-c4cccc(N)c4)nc4sccn34)n2)cc1 | 96.9% | 67.1% | 106% | 85.9% | 102% | 86.7% | 95.6% | 101% | 91.1% | 107% | 92.1% | 91.7% | 104% | 101% | 84.5% | 84.6% | 79.4% | 95% | 107%
2 | Cc1ccc(S(=O)(=O)NCCNc2cc(-c3cn(C(C)(C)C)nc3-c3cccc(O)c3)ccn2)cc1 | 88.9% | 18.6% | 61.8% | 76.6% | 68.2% | 62% | 71.6% | 64.5% | 79.2% | 86.9% | 31.1% | 17.2% | 84.4% | 62.9% | 46.7% | 30.9% | 77% | 47.4% | 57.7%
3 | CCOC(=O)c1c(NS(=O)(=O)c2ccc(C)cc2)sc2c1CCC1(C2)OCCO1 | 114% | 89.5% | 114% | 99.7% | 103% | 93.6% | 93.1% | 93.7% | 96.2% | 104% | 98.3% | 104% | 98.7% | 99.1% | 87.1% | 95.2% | 78.2% | 98.9% | 101%
4 | O=C(Nc1ccc2c(c1)OCCO2)C(=O)c1c[nH]c2ccccc12 | 7.38% (active) | 12.2% | 46.6% | 28.9% | 24.3% | 46.1% | 23.8% | -6.87% (active) | 70.7% | 19.9% | 33.5% | 4.06% (active) | 46.9% | 34% | 28.9% | 29.7% | 33.1% | 36.1% | 53%
5 | CC(=O)Oc1csc(N(C(C)=O)c2cccc(C(F)(F)F)c2)n1 | 99.2% | 105% | 88.8% | 71.9% | 103% | 88.9% | 96.5% | 91% | 88.5% | 77.7% | 94.4% | 102% | 97.8% | 88.3% | 85.6% | 92.1% | 89.2% | 92.3% | 103%
6 | Cc1cc(N/N=C/c2nc(-c3ccc(Br)cc3)oc2C)c2cc(Br)ccc2n1 | 34.6% | -29.2% (active) | 17.4% | 55.9% | 92.8% | 75.1% | 96.7% | 89% | 95.8% | 57.5% | 6.22% (active) | -16.1% (active) | 41.7% | -9.51% (active) | 77.2% | 92.9% | 73.9% | -37.6% (active) | 24.7%
7 | COC(=O)C(Sc1ccc(Cl)cc1)C1SC(=S)N(Cc2ccccc2)C1=O (centres undefined) | 102% | 44% | 98.9% | 98.9% | 106% | 87.7% | 75.6% | 109% | 92.2% | 100% | 73.9% | 111% | 92.6% | 90.3% | 97.4% | 101% | 99.1% | 74.9% | 109%
8 | COc1ccc(-n2c(-c3ccccc3)c(-c3ccccc3)c3c(SCC(=O)N/N=C/c4ccc(Cl)cc4)ncnc32)cc1 | 95.4% | 80.7% | 107% | 82.1% | 97.3% | 88.5% | 92.9% | 93.8% | 95.1% | 99.5% | 105% | 94.4% | 100% | 91.6% | 83.3% | 86.9% | 86.7% | 88.4% | 104%
9 | C1=Cc2ccccc2N(c2nnc(-c3ccccc3)o2)c2ccccc21 | 105% | 67.8% | 109% | 85.5% | 91.1% | 91.7% | 92% | 103% | 111% | 100% | 45.8% | 102% | 96.7% | 66.8% | 60.6% | 72% | 86.4% | 79.9% | 98.2%
10 | CCOC(=O)C1C(=O)C=C(c2ccc(OC)cc2)CC1c1sc(N(C)Cc2ccccc2)nc1Cl (centres undefined) | 91.5% | 68.4% | 93.4% | 68.3% | 93.9% | 74.4% | 83.6% | 84.7% | 91.2% | 87.6% | 93.3% | 88.1% | 74.1% | 84.8% | 62.9% | 81% | 46.1% | 92.1% | 93.7%
11 | CN1CCN(Cc2ccc(NC(=O)c3cncc(C#Cc4cnc(N)c5ccncc45)c3)cc2C(F)(F)F)CC1 | 22.2% | -16.8% (active) | -44.5% (active) | -33.7% (active) | -30.1% (active) | 24.5% | 20.8% | -20.6% (active) | 23.8% | 2.43% (active) | 10.9% | 9.95% (active) | 51.3% | 37.3% | 25.5% | 11.9% | -28.8% (active) | -83.9% (active) | -3.08% (active)
12 | CC(C)(C)n1cc(-c2ccnc(NCCCNS(=O)(=O)c3ccc(C(F)(F)F)cc3)c2)c(-c2cccc(O)c2)n1 | 46.3% | 3% (active) | -18% (active) | 1.39% (active) | -3.46% (active) | 36.3% | 1.72% (active) | 19.8% | 17.2% | 1.32% (active) | -55.6% (active) | 2.27% (active) | 6.04% (active) | 12.9% | 13.2% | 16.7% | 48.7% | -81.8% (active) | -48.3% (active)
13 | Nc1cccc(-c2nc3sccn3c2-c2ccnc(NCCCNS(=O)(=O)c3cccc4ccccc34)n2)c1 | 47.9% | 22.6% | 62.2% | 39.5% | 57.4% | 49.2% | 38.3% | 65.9% | 47.9% | 43.8% | 25.4% | 20.6% | 55.6% | 49.3% | 31.2% | 4.1% (active) | 22.2% | 9.92% (active) | 64.5%
14 | O=[N+]([O-])c1cccc(-c2nc3sccn3c2-c2ccnc(NCCCNS(=O)(=O)c3ccc(Cl)cc3)n2)c1 | 64.2% | 26.6% | 62.8% | 70.8% | 77.9% | 69.7% | 37.2% | 84.9% | 47.7% | 47% | 35.2% | 56.4% | 83.5% | 87.8% | 28.1% | -17.2% (active) | 7.02% (active) | 35.4% | 66%
15 | COc1cc([N+](=O)[O-])c2ncccc2c1O | 8.92% (active) | 130% | -25.9% (active) | 98.6% | 93.3% | 88.2% | 3.61% (active) | 24.3% | 48% | -23.9% (active) | 4.36% (active) | 44.6% | 6.29% (active) | 53.3% | 78.9% | -59.4% (active) | 15.8% | 66% | 28.5%
16 | C=C1C(=O)O[C@H]2[C@H]1CC/C(Cn1cc(CNC(=O)/C=C/c3c[nH]c4ccccc34)nn1)=C\CC[C@@]1(C)O[C@@H]21 | 103% | 23.6% | 98% | 99.7% | 84% | 93.5% | 93.3% | 80.4% | 74.9% | 84.3% | 94.4% | 92.4% | 91.5% | 94.3% | 95.3% | 83.8% | 87.6% | 67.3% | 91.7%
